This excerpt belongs to a sample that is enriched for hits.
Menin MLL FP TR: displaces Texas Red mutant MLL peptide from human menin; O00255; Menin + Texas Red MLL mutant peptide, fluorescence polarization; Potency, µM (series often up to 61.6 µM), for the others: at the top dose FP activity change, negative = inhibition, usual class: inhibitors; 0.23% of 270,000 active; active = well fitted inhibition curve with a large enough effect in the polarisation, with a control signal flat, not every such curve was filed as active; inconclusive = small, poorly fitted or top-dose-only effect, or effect the other way, or a change in a side signal; inactive = no such curve, though single readings can be large or run the other way; the % refers to the polarisation; also: potency is read from the fitted curve at half-maximal effect; % of control where 0% means no effect
CXXC DNA block: MLL CXXC-DNA interaction inhibition. Q03164. MLL-CXXC / FITC-HOXA9 DNA fluorescence polarization. Potency, µM (top dose mostly 115 µM), for inactives: at the top dose activity change, negative = inhibition, usual class: inhibitors. 0.037% of 290,000 active. AID 2662; active = well fitted inhibition curve with a large enough effect in the polarisation, with a control signal flat, not every such curve was filed as active; inconclusive = small, poorly fitted or top-dose-only effect, or effect the other way, or a change in a side signal; inactive = no such curve, though single readings can be large or run the other way; the % refers to the polarisation; also: potency is read from the fitted curve at half-maximal effect
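Fluorescence polarization: 7 uM MLL-CXXC (stock) preincubated 5 min with compounds, then 50 nM fluorescein-HOX-A9 DNA (stock) added; 30 min ambient. Buffer 50 mM Tris-HCl pH 7.5, 50 mM NaCl, 1 mM DTT, 0.05% BSA.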
LMNA splice mod: changes lamin A minigene splicing in HeLa cells. Potency, µM (titrated, usually from 46.1 µM), inactives show top-dose ratio change, negative = inhibition, usual class: inhibitors. 0.01% of 200,000 active. HeLa LMNA splicing GFP/RFP minigene ratio, 48 h. AID 1487; active = well fitted inhibition curve with a large enough effect in the signal ratio, with a control signal flat, not every such curve was filed as active; inconclusive = small, poorly fitted or top-dose-only effect, or effect the other way, or a change in a side signal; the % refers to the signal ratio; also: potency is read from the fitted curve at half-maximal effect; % is scaled to controls: 0 for no effect and ±100 for the full control effect
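Read-out is the ratio of GFP to DsRed2 object intensity, acquired by 488 nm laser-scanning cytometry on HeLa lamin A-EGFP minigene reporter cells. Compound incubation 48 hrs at 37 °C in Opti-MEM with 2% FBS; DMSO 0.5% final.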
CBFb RUNX1 block: inhibitors of human CBF-beta and RUNX1 interaction | 230,000 tested, under 10 active | AID 1477 | AlphaScreen CBFb-His/RUNX1-biotin binding, biochemical | Potency, µM (top dose mostly 59.8 µM), for inactives: at the highest dose activity, negative = inhibition, most hits filed as inhibitors; also: % of control where 0% means no effect
Target sequence (Q01196 whole entry, looked up): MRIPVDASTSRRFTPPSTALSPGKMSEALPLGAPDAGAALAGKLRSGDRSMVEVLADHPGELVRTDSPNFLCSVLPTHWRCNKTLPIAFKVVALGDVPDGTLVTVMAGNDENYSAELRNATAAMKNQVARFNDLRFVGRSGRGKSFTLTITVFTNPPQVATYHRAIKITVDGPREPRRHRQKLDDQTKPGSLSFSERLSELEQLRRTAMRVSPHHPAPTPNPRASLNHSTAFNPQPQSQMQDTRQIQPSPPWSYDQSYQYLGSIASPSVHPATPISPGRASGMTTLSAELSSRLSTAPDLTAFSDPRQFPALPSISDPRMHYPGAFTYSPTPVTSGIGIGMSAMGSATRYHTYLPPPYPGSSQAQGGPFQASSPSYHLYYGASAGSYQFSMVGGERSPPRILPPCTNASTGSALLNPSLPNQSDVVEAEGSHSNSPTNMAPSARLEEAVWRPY
Target sequence (Q13951 whole entry, looked up): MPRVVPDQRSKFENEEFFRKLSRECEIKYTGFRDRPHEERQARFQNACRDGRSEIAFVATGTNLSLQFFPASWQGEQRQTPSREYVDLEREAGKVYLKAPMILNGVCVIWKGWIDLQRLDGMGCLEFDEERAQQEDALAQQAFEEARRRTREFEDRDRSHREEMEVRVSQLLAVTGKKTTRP
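Read-out: AlphaScreen. Format: His-CBF-beta with biotinylated RUNX1 (30 nM each) preincubated 20 min, compound 15 min, Ni-chelate plus streptavidin beads 90 min; room temperature throughout.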
Menin MLL FP FL: menin-MLL binding inhibition, fluorescein peptide | Fluorescence polarization, fluorescein-MLL peptide displacement from menin | FP activity change, % at 61.4 µM | 290,000 tested, under 10 active | AID 1766; active = well fitted curve in the direction sought with a large enough effect in the polarisation, not every such curve was filed as active; inconclusive = small, poorly fitted or top-dose-only effect, or effect the other way, or a change in a side signal; inactive = no such curve, though single readings can be large or run the other way; the % refers to the polarisation; also: % of control where 0% means no effect
MLL CXXC FP-Fl: inhibitors of human MLL CXXC domain-DNA interaction; shares compounds with CXXC DNA block; MLL CXXC-DNA binding, fluorescein FP; Potency, µM (top dose mostly 345 µM), inactives show top-dose activity change, negative = inhibition, hits mostly inhibitors; 70% of 200 active; AID 624160; also: potency is read from the fitted curve at half-maximal effect; nearly all actives have a fitted effect of over 80% in size
MLL CXXC TxRed: inhibitors of human MLL CXXC domain-DNA interaction, Texas Red format | shares compounds with CXXC DNA block | MLL CXXC-DNA binding, Texas Red fluorescence polarization | Potency, µM (titrated, usually from 345 µM), for inactives: at the highest dose activity change, negative = inhibition, hits mostly inhibitors | 40% of 200 active; also: potency is read from the fitted curve at half-maximal effect; % is scaled to controls: 0 for no effect and ±100 for the full control effect; nearly all actives have a fitted effect of over 75% in size
MLL CXXC TRF: disrupts human MLL CXXC domain binding to DNA by HTRF. 30% of 210 active. shares compounds with CXXC DNA block. Potency, µM (series often up to 172 µM), inactives show at the top dose activity change, negative = inhibition, hits mostly inhibitors. MLL CXXC-DNA binding, HTRF, biochemical; also: % is scaled to controls: 0 for no effect and ±100 for the full control effect; nearly all actives have a fitted effect of over 80% in size
* = called active by the depositor; [ ] = remark or other dose. Unless noted, calls follow the shape of the dose curve; as a rule, active = well fitted curve in the direction sought with a large enough effect; inconclusive = small, poorly fitted or top-dose-only effect, or another doubt; inactive = no such curve, though single readings can be large; an effect the other way counts as inactive or inconclusive.

Results for O=C(O)c1ccc(NC2=C/C(=N/S(=O)(=O)c3ccccc3)c3ccccc3C2=O)cc1 ?
Menin MLL FP TR: inconclusive; CXXC DNA block: inconclusive; LMNA splice mod: inconclusive; CBFb RUNX1 block: inconclusive; Menin MLL FP FL: -5; MLL CXXC FP-Fl: inconclusive; MLL CXXC TxRed: inconclusive; MLL CXXC TRF: 77%

What do the screens show for `Cn1ncc(N=Cc2c(O)ccc3ccccc23)c1C(=O)Nc1cccc(Cl)c1`?
Menin MLL FP TR: inconclusive; CXXC DNA block: 45µM*; LMNA splice mod: inconclusive; CBFb RUNX1 block: 4%; Menin MLL FP FL: inconclusive; MLL CXXC TRF: 118%

What do the screens show for `O=C1c2ccccc2-c2onc3c(Oc4ccccc4)cc(O)c1c23`?
CXXC DNA block: 7%; LMNA splice mod: -4%; Menin MLL FP FL: 3

Results for COc1cc(/C=C2\CC/C(=C\c3cc(OC)c(OC)c(OC)c3)C2=O)cc(OC)c1OC ?
Menin MLL FP TR: -10%; CXXC DNA block: 15%; LMNA splice mod: inconclusive; CBFb RUNX1 block: -2%; Menin MLL FP FL: 2

Results for C#CCOc1ccc(/C=C2/C(=O)N(c3cccc(C(=O)O)c3)N=C2C)cc1OC ?
Menin MLL FP TR: inconclusive; CXXC DNA block: 45µM*; Menin MLL FP FL: -2; MLL CXXC FP-Fl: 45µM*; MLL CXXC TxRed: 71µM*; MLL CXXC TRF: 97µM*

How did Nc1c(C(=O)c2ccccc2)sc2snc(SCC(=O)c3ccccc3)c12 do in these assays?
Menin MLL FP TR: inconclusive; CXXC DNA block: inconclusive; LMNA splice mod: -9%; CBFb RUNX1 block: inconclusive; Menin MLL FP FL: inconclusive; MLL CXXC FP-Fl: inactive; MLL CXXC TxRed: -5%; MLL CXXC TRF: 11%

How did CCCC(=O)Nc1nnc(SCC(=O)Nc2nc(C)cs2)s1 do in these assays?
CXXC DNA block: 14%

What do the screens show for `COc1ccc(-c2nn(-c3ccccc3)cc2/C=C/C(=O)OCC(=O)Nc2ccc(C#N)cc2)cc1`?
Menin MLL FP TR: inconclusive; CXXC DNA block: inconclusive; LMNA splice mod: -6%; CBFb RUNX1 block: 10%; Menin MLL FP FL: 6; MLL CXXC FP-Fl: 68%; MLL CXXC TxRed: inconclusive; MLL CXXC TRF: 5%

Results for O=C(CN1C(=O)C(=O)N(Cc2ccccc2)C1=O)Nc1cc(Cl)cc(Cl)c1 ?
CXXC DNA block: 2%; CBFb RUNX1 block: 2%; Menin MLL FP FL: -1

Results for CCn1c(CSc2n[nH]c(N)n2)nc2cc(C(=O)O)ccc21 ?
Menin MLL FP TR: inconclusive; CXXC DNA block: 35µM*; LMNA splice mod: 19%[46 µM]; CBFb RUNX1 block: 25%; Menin MLL FP FL: -26; MLL CXXC FP-Fl: 113µM*; MLL CXXC TxRed: 113µM*; MLL CXXC TRF: 7%

Results for O=[N+]([O-])c1ccc(-c2cn3nc(-c4ccccc4)c(-c4ccccc4)nc3n2)cc1 ?
CXXC DNA block: inconclusive; CBFb RUNX1 block: 7%; Menin MLL FP FL: inconclusive

Results for O=S(=O)(Nc1cccc2cccnc12)c1ccc(Br)s1 ?
Menin MLL FP TR: inconclusive; CBFb RUNX1 block: 6%; Menin MLL FP FL: 2

How did NC(=O)C1CCCN1C(=O)C(Cc1cnc[nH]1)NC(=O)C1CCC(=O)N1 (configuration not stated) do in these assays?
Menin MLL FP TR: -10%; CBFb RUNX1 block: 1%; Menin MLL FP FL: 0

What do the screens show for `CN(C)CCCN1C(=O)c2cccc3cccc(c23)C1=O`?
Menin MLL FP TR: 14%; CXXC DNA block: -4%; Menin MLL FP FL: 0

How did Cc1c2c(c(O)c3c(O)cccc13)C(=O)O[C@H]2C1C(N(C)C)C(O)=C(C(N)=O)C(=O)[C@H]1O (some centres not stated) do in these assays?
Menin MLL FP TR: inconclusive; Menin MLL FP FL: 0

What do the screens show for `CC(C)C[C@H](NC(=O)[C@H](Cc1ccccc1)NC(=O)CNC(=O)[C@H](CCC(=O)O)NC(=O)[C@H](CCCNC(=N)N)NC(=O)[C@H](C)NC(=O)[C@H](C)NC(=O)[C@@H](N)CC(=O)O)C(=O)N[C@@H](CC(=O)O)C(=O)N[C@H](C(=O)N[C@@H](CC(C)C)C(=O)N[C@H](C(=O)N[C@H](C(=O)N[C@@H](CC(C)C)C(=O)N[C@@H](Cc1cnc[nH]1)C(=O)N[C@@H](CCCNC(=N)N)C(=O)N[C@@H](C)C(=O)NCC(=O)N[C@@H](C)C(=O)N[C@@H](CCCNC(=N)N)C(=O)O)C(C)C)C(C)C)[C@@H](C)O`?
Menin MLL FP TR: 7%; CBFb RUNX1 block: -1%; Menin MLL FP FL: -3

What do the screens show for `Cc1csc(NC(=O)CSc2nnc(NC(=O)COc3ccc(Cl)cc3)s2)n1`?
Menin MLL FP TR: 25µM*; CXXC DNA block: 13%; LMNA splice mod: 0%; CBFb RUNX1 block: -5%; Menin MLL FP FL: 18

How did O=[N+]([O-])c1cccc(-c2cn3nc(-c4ccccc4)c(-c4ccccc4)nc3n2)c1 do in these assays?
CXXC DNA block: 40µM*; LMNA splice mod: -8%[46 µM]; CBFb RUNX1 block: 15%; Menin MLL FP FL: inconclusive; MLL CXXC FP-Fl: 179µM*; MLL CXXC TxRed: 49%; MLL CXXC TRF: 9%

What do the screens show for `CCn1cnc2scc(-c3ccccc3)c2c1=O`?
Menin MLL FP TR: -16%; CXXC DNA block: 14%; LMNA splice mod: -4%; CBFb RUNX1 block: 9%; Menin MLL FP FL: -1

How did CC1CC=CC2C1C(=O)N(Cc1ccccc1)C2c1ccc2ccccc2c1Br (configuration not stated) do in these assays?
Menin MLL FP TR: inconclusive; CBFb RUNX1 block: 20%; Menin MLL FP FL: 3

Results for COc1ccc(SCCN2CCN(CCc3ccccc3)CCC2=O)cc1 ?
Menin MLL FP TR: inconclusive; CBFb RUNX1 block: inconclusive; Menin MLL FP FL: -4

Results for CSC1=C(C#N)C(=O)NC(c2ccccc2O)S1 (configuration not stated) ?
CXXC DNA block: 13µM*; CBFb RUNX1 block: 6%; Menin MLL FP FL: 4; MLL CXXC FP-Fl: 80µM*; MLL CXXC TxRed: 44%; MLL CXXC TRF: inconclusive

How did O=c1[nH]c(-[n+]2ccccc2)c(/C=N/NC([S-])=Nc2ccccc2)s1 do in these assays?
CXXC DNA block: 35µM*; CBFb RUNX1 block: -12%; Menin MLL FP FL: inconclusive; MLL CXXC FP-Fl: inconclusive; MLL CXXC TxRed: inconclusive; MLL CXXC TRF: 30%
